Laboratory results from PubChem BioAssay AID1321 (The Scripps Research Institute Molecular Screening Center, 2008).
In all, about 220,000 compounds went through this assay and about 2,600 (1.2%) were called active. The sample holds actives, similar compounds and a random draw of the others, so the mix is not that of the screen.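 How the source made its calls: active means activation above the mean of all tested compounds plus 3 SD, set per screening run (cut at about 8.8% in these data); inactive means the rest.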

Molecular target: Wee1-like protein kinase (Homo sapiens) (UniProt P30291)
Assay: Wee1 degradation inhibitors, primary screen, cell-based, HeLa, Wee1K328M-luciferase, luminescence (AID 1321);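 further: cells exposed to compound for 20 h before luminescence read; 0% = DMSO alone and 100% = MG132 at 30 µM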
Details: HeLa Luc-Wee1K328M stability, at 5 µM, hits give high values, 100% = proteasome inhibitor MG132 effect

| Compound | reporter increase |
| --- | --- |
| NC(=S)N/N=C/c1coc2cc(Cl)ccc2c1=O | 7.29% (inactive) |
| O=C(O)c1ccc(/C=N/NC(=O)c2ccc(Br)cc2)cc1 | 0.91% (inactive) |
| Cc1ccc(NC(=S)N/N=C2/CCCc3c(C)cc(C)cc32)cc1 | -2.2% (inactive) |
| COc1ccc(CN2C(=O)CC(Cc3ccc(C)cc3)C2=O)cc1OC (stereo not drawn) | 10.8% (active) |
| C/C=C/c1ccc(OCCCCN2CCC(C)CC2)c(OC)c1 | 28.9% (active) |
| C/C=C/c1ccc(OCC(O)CN2CCCCCCC2)c(OC)c1 (stereo not drawn) | -0.18% (inactive) |
| Cn1ncc(Br)c1C(=O)NCc1cccs1 | 20.9% (active) |
| Nc1cccc(S(=O)(=O)Nc2ccc(SC(F)F)cc2)c1 | -0.8% (inactive) |
| COc1cc(N2C(=O)CC3(CCCC3)CC2=O)cc(OC)c1OC | -3.15% (inactive) |
| O=C(c1ccco1)N(Cc1nc2ccccc2c(=O)[nH]1)C1CCCC1 | -0.38% (inactive) |
| COc1ccc(N=Nc2ccc(O)c(P(=O)(c3ccccc3)c3ccccc3)c2)cc1 | 2.24% (inactive) |
| CC(=O)NC(=S)Nc1ccc(NC(=S)NC(=O)c2ccc([N+](=O)[O-])cc2)cc1 | 1.61% (inactive) |
| O=C1C(Cc2ccc(O)cc2)NC(=S)N1Cc1ccccc1 (stereo not drawn) | -2.34% (inactive) |
| COc1ccc(NC(=O)/C(Cl)=C(/Cl)S(=O)Cc2ccc(C)cc2)cn1 (stereo not drawn) | 11% (active) |
| Cc1ccc2c(N)c(C(=O)c3ccccc3)sc2n1 | 3.2% (inactive) |
| O=c1c2ccccc2nnn1CSc1nnnn1-c1ccccc1 | 9.56% (active) |
| COc1ccc(CCN2C(=O)N(c3ccc(OC)cc3)C(=O)C2CC(=O)Nc2ccc(OC)cc2)cc1 (stereo not drawn) | -1.78% (inactive) |
| Cc1cc(CO)nn1-c1ccc([N+](=O)[O-])cc1 | -1.77% (inactive) |
| CCCOC(=O)c1cc2ccccc2oc1=O | -1.59% (inactive) |
| CCCCNC(=S)N/N=C1\CCCCc2ccccc21 | 9.73% (active) |
| Cc1cccc(C(=O)NC(=S)N2CCN(c3ccc([N+](=O)[O-])cc3)CC2)c1 | -1.67% (inactive) |
| COc1ccc(/C(C)=N/N2CCOCC2)c(O)c1 | 3.27% (inactive) |
| CC(=O)c1ccc(NC(=O)C2CC(=O)Nc3nc4ccccc4n32)cc1 (stereo not drawn) | 11.6% (active) |
| CCCC(=O)Nc1nc2ccc(NC(=O)c3cccnc3)cc2s1 | 3.09% (inactive) |
| CCN(CC)CCn1cnc2c1c(=O)n(CCOC(=O)c1cc(OC)c(OC)c(OC)c1)c(=O)n2C | -2.15% (inactive) |

| Compound | reporter increase |
| --- | --- |
| COc1ccc(N2CCN(C(c3cc4ccc(C)cc4[nH]c3=O)c3nnnn3C3CCCC3)CC2)cc1 (stereo not drawn) | 0.68% (inactive) |
| O=C(O)C1CCN1C1CCCCC1 (stereo not drawn) | 8.91% (active) |
| CC(=O)c1cc(C#N)c(SCC(=O)Nc2nccs2)nc1C | 8.83% (active) |
| Cc1ccccc1NC(=S)NNC(=O)c1cccc(Br)c1 | -1.44% (inactive) |
| O=C(CCNc1n[nH]c(=O)[nH]c1=O)N/N=C\c1ccc(Br)cc1 | -1.51% (inactive) |
| O=C(O)C(NS(=O)(=O)c1cccc2nsnc12)c1ccccc1 (stereo not drawn) | -0.72% (inactive) |
| Cc1nnsc1C(=O)N/N=C/c1ccccc1Cl | 2.61% (inactive) |
| COc1ccc(-c2noc(-c3ccc(C)cc3)n2)cc1 | -0.18% (inactive) |
| O=C(Nc1ccccc1)N1CCN(Cc2ccccc2)CC1 | 4.02% (inactive) |
| Cc1cc(C)nc(S/C=C/C(=O)c2ccccc2)n1 | 1.73% (inactive) |
| COCC1CCCN(Cc2nc(-c3ccc4c(c3)OCO4)no2)C1 (stereo not drawn) | 9.73% (active) |
| C=CCn1c(-c2sc(-c3ccccc3)nc2C)n[nH]c1=S | -4.5% (inactive) |
| O=[N+]([O-])/C=C1\CCCCCN1 | -2.66% (inactive) |
| O=c1cc(CSc2ccccn2)nc(N2CCN(c3ccccc3)CC2)[nH]1 | 10.3% (active) |
| CN(C)C(=O)c1nc2ccc(Cl)cn2c1CNCc1cccc(OC(F)(F)F)c1 | 0.21% (inactive) |
| COc1ccc(NS(=O)(=O)c2ccc(N3CCOCC3)c(NC(=O)c3ccccc3Br)c2)cc1 | 0.37% (inactive) |
| [O-][N+]12CCCCC1CCCC2CO (stereo not drawn) | -2.55% (inactive) |
| Cc1[nH]c2ccccc2c1SCC(=O)Nc1nccs1 | -4.02% (inactive) |
| COc1ccc(Cc2cc(-c3ccc(F)cc3)n[nH]c2=O)cc1 | -0.9% (inactive) |
| NC1=NC(=O)C(Cc2cccc(Cl)c2)S1 (stereo not drawn) | -3.99% (inactive) |
| COc1ccccc1N1CCN(C(=O)c2cn(-c3ccccc3)nc2-c2cccnc2)CC1 | -0.84% (inactive) |
| CC(C)N(C(=O)c1ccc(-c2ccccc2F)cc1)C(C)C | 1.6% (inactive) |
| O=C(N/N=C/c1ccc([N+](=O)[O-])cc1)C(=O)N1CCCC1 | 9.76% (active) |
| O=C(NCc1ccccc1)c1ccc(S(=O)(=O)Nc2cccc(C(F)(F)F)c2)cc1 | -0.38% (inactive) |
| N/C(=N\S(=O)(=O)c1cc(C(F)(F)F)cc(C(F)(F)F)c1)c1cccs1 | -2.49% (inactive) |

| Compound | reporter increase |
| --- | --- |
| CSc1nc2ccc(NC(=O)c3c(F)cccc3F)cc2s1 | 4.29% (inactive) |
| CSc1nc2sc3c(c2c(=O)[nH]1)CCc1ccccc1-3 | -0.01% (inactive) |
| COc1cc2[nH]c(=S)n(Cc3ccc(F)cc3)c(=O)c2cc1OC | 12.6% (active) |
| CN1CCN(CC(=O)Nc2sc3c(c2C#N)CCC(C(C)(C)C)C3)CC1 (stereo not drawn) | 16.5% (active) |
| Cc1ccc(/C=N/NC(=O)CSc2ccccn2)o1 | 3.47% (inactive) |
| FC(F)(F)Oc1ccc(-c2cn3cccnc3n2)cc1 | -1.79% (inactive) |
| Cc1ncn2cc(-c3ccc(Cl)cc3Cl)[nH]c(=O)c12 | -1.11% (inactive) |
| CC(C)COC(=O)n1c(=O)oc2ccc(S(=O)(=O)N3CCCCC3)cc21 | -1.87% (inactive) |
| CCOc1ccc(-n2cnc3c(=O)[nH]c(N)nc32)cc1 | -1.45% (inactive) |
| CCOc1ncccc1C(=O)OCC(=O)NC1CC1 | -1.43% (inactive) |
| OCC1(Cc2ccccc2)CCN(Cc2cc3ccccc3o2)CC1 | -0.66% (inactive) |
| CCC(C)Cn1c(O)cc2nn(-c3nc4ccccc4s3)c(=O)c-2c1C (stereo not drawn) | -4.96% (inactive) |
| COc1cccc(OCCOc2cccc(/C=N/n3cnnc3)c2)c1 | 10.7% (active) |
| Cc1coc2cc3oc(=O)c(CCC(=O)O)c(C)c3cc12 | 5.73% (inactive) |
| CCn1c(C(C)NC(=O)c2ccc(C)cc2)n[nH]c1=S (stereo not drawn) | -0.98% (inactive) |
| COc1ccc(N2CCN(c3ccc([N+](=O)[O-])nc3)CC2)cc1 | 2.25% (inactive) |
| CCOC(=O)Cc1cc(=O)[nH]c(/N=C(\N)Nc2ccc(OC)cc2)n1 | 0.86% (inactive) |
| Cn1c(SCC(=O)N/N=C/c2ccc(O)c(O)c2)nc2ccccc21 | 3.18% (inactive) |
| O=C(CSc1nnc(SCc2ccc(F)cc2)s1)Nc1ccc(C(=O)O)cc1 | -1.55% (inactive) |
| Cc1[nH][nH]c(=O)c1N=Nc1ccccc1 | 3.8% (inactive) |
| CC1(C)CN(c2ccc(-c3ccnc4ncnn34)cc2)C1=O | 9.83% (active) |
| Cc1nc(N2CCCCC2)sc1C=O | -0.49% (inactive) |
| O=C(CSc1nc2[nH]ncc2c(=O)n1-c1ccccc1)N1CCCc2ccccc21 | -1.42% (inactive) |
| COC(=O)/C=C(\Oc1ccccc1)C1(O)CCCCC1 | -1.22% (inactive) |
| CCCc1c(C(=O)O)cnn1-c1ccc(Cl)cc1 | 1.14% (inactive) |

| Compound | reporter increase |
| --- | --- |
| CC(=O)Nc1ccc(S(=O)(=O)Nc2nc(-c3ccc(C(C)(C)C)cc3)cs2)cc1 | 3.64% (inactive) |
| Cc1ccsc1/C=N/Nc1ccc(Cl)nn1 | 1.78% (inactive) |
| COc1ccc(Cl)cc1CSc1ncn[nH]1 | -0.89% (inactive) |
| O=C(NCc1csc(-c2cccs2)n1)C1CC1 | -1.28% (inactive) |
| O=C(CNCc1ccc(F)cc1)Nc1ccccc1-c1ccccc1 | 11.8% (active) |
| CCCCOc1ccc(CON(C(C)=O)C(C)=O)cc1Cl | -0.35% (inactive) |
| c1c2c(cc3sc(N4CCCCC4)nc13)OCCO2 | -3.23% (inactive) |
| Cc1nc(-c2nnc(SCC(=O)Nc3cc(C(F)(F)F)cc(C(F)(F)F)c3)n2C)cs1 | 2.29% (inactive) |
| CSCCC(NS(=O)(=O)c1ccc2c(c1)oc(=O)n2C)C(=O)NCc1ccccc1 (stereo not drawn) | 5.59% (inactive) |
| O=C(Nc1ccccc1)C1CC(=O)n2c(nc3ccccc32)N1 (stereo not drawn) | -0.1% (inactive) |
| Cc1ccc(Nc2nc(N)nc(CN3CCN(Cc4ccccc4)CC3)n2)cc1Cl | 4.72% (inactive) |
| CCOC(=O)c1cc(NC(=O)c2cccnc2)cc(C(=O)OCC)c1 | -1.21% (inactive) |
| O=C(NC(=O)c1cc(OCC(F)(F)F)ccc1OCC(F)(F)F)Nc1ccccc1 | -0.42% (inactive) |
| COc1ccc(Nc2ncc(C(=O)N3CCN(c4ccccc4OC)CC3)c3ccccc23)cc1 | 8.82% (active) |
| CC(CC(=O)Nc1cc(C(F)(F)F)ccc1Cl)c1ccccc1 (stereo not drawn) | -1.69% (inactive) |
| O=C(Nc1cccnc1)c1cc([N+](=O)[O-])ccc1Cl | -1.81% (inactive) |
| O=C(N/N=C\c1cc(Br)c(Br)o1)C1COc2ccccc2O1 (stereo not drawn) | 3.79% (inactive) |
| N#Cc1ccccc1Sc1ccccc1C(=O)OCC(=O)NC1CCCCC1 | 2.45% (inactive) |
| CCOC(=O)COc1ccc([N+](=O)[O-])cc1 | -1.98% (inactive) |
| O=c1c(/C=N/O)coc2ccc(Cl)cc12 | 13.3% (active) |
| CCCSc1ncccc1C(=O)O | 5.65% (inactive) |
| CN(CC(=O)Nc1cccc(F)c1)CC(=O)Nc1cccc([N+](=O)[O-])c1 | 3.36% (inactive) |
| Cc1ccc(C)c(NC(=S)NNC(=O)c2csc(C)c2)c1 | 1.58% (inactive) |
